According to the supplement of paper PMC6555819:

Each sequence was assayed on RXRa DBDmut IVT, anti-RXR (DBD mutation: RXRa K156A/R161A, NR concentration 90 nM) (assay: PBM binding z-score (relative to random genomic background probes); higher = stronger binding; sequences stand for … in GC…GCGATTGACAGCGTAGAATGAAGG).
Summary of the method: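 The probes on custom Agilent 4×180K protein-binding microarrays were double-stranded, with 34-nt variable regions bearing direct-repeat seeds, single-nucleotide variants, half-site ablations and random human genomic background sequences. Incubation lasted 1 h with ligand-free nuclear receptor dimers in PBS pH 7.4, 2% milk, 0.02% Triton X-100, 1 mM DTT, 0.2 mg/mL BSA and 0.4 mg/ml salmon testes DNA. Antibodies against each partner (one per run) detected bound dimers, and fluorescence scans were regression-normalized. Binding z-scores take the random background probes as reference.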
CTCGAATGGTCGTGCTCAGGTGAGTATACCAAAC gave a PBM binding z-score of -0.0041. Work on CCTGCTAGGTCATGGTCAGCTAGTCTACAGTATG yielded a PBM binding z-score of 1.84. Work on GCTTGTAGATCAAGGTTAAGAATGACTAAGCTAA yielded a PBM binding z-score of 0.0922. In the case of CCTATTAGTTGACCATAAGCGCAACCGAAGCTCG, the PBM binding z-score is reported as 0.856. For CGGACTGGGGCATAAGGTTACCATAAGCCAGCCC, the PBM binding z-score was -0.836. Sequence CCTGCTAGGTCATGGTCGGCTAATCTACAGTATG has a PBM binding z-score of 1.75. CCTAACGGGTCACGAGGTTATAGCACGACGAGCG gave a PBM binding z-score of 1.5. CTACCAAGGTGAACAAGGTCGTTGTTTACTATTC was tested, and the PBM binding z-score was 1.63. In the case of TCATATAGGTAACGGTGAAAGTCGAACGATATGA, the PBM binding z-score is reported as 0.399. For CGTCCAAGGTCTGAGAGGTCAGTGAATGCCGAGT, the PBM binding z-score was 0.83. Sequence CTACCAAGTTGAACAAGGTCGTTGATTACTATTC has a PBM binding z-score of 2.12. ATCTCTAGGTAAGACTCAGTTCAGTTAAGAACGC showed a PBM binding z-score of 0.735. TCTATTAGTTGATTGGGGCAACCGAAACAGCGGA was tested, and the PBM binding z-score was 1.34. With AGAATGAGGTTATACGTAGCTCAGGGAAGAAAGT the PBM binding z-score was 1.7. In the case of ATCTCTATGTAAAGATAGTTCAGTGAATGCAAAT, the PBM binding z-score is reported as 0.0227. CCTCGCAGGCCAGGGTCACTCAAGCATTTCGCTT showed a PBM binding z-score of 0.363. Work on ATATGTAGGTTAAGGTTCATTCAGGTTGGTTCGC yielded a PBM binding z-score of 3.2. With TAGCCTAGGTCATTGGGCCAGCATAGTACGCATC the PBM binding z-score was 1.49. TCTTGTAGGTCAGCAGGTTAAGAAAGCTGGCCAA was tested, and the PBM binding z-score was 0.785. CCTACTGGGCCACGAAAGGTCAGTGATTCAGTGA showed a PBM binding z-score of -0.37. With CCGACTGGGGCATAAGATTACCATAAGCCAGCCC the PBM binding z-score was -0.222. Sequence ATATGTAGGTTACATTCGGGTCATTCAGGCTATG has a PBM binding z-score of 1.74. ACTCGGACGACAAAGGTCAGAGCTACGCCAGTGA gave a PBM binding z-score of -0.0196. Sequence GCTAGCTGGTCAGTAAAAGGTCACACACCGGTCG has a PBM binding z-score of 0.376. Work on CCGACTGGGGTATAAGGTTACCATAAGCCAGCCC yielded a PBM binding z-score of -0.174. In the case of TCATATAGGTAAAGGTGAAATTCGAACGATATGA, the PBM binding z-score is reported as 0.746. For CGTCCAAGGTAAAAGGTCAGTGAAGAGATGACGG, the PBM binding z-score was 0.584. AGTCAAAGTACAGGACGAGGTAACGTAAAGCACG was tested, and the PBM binding z-score was -0.155. Sequence CCTACTGGGCCATCAGGTTATTGATATCAACGTT has a PBM binding z-score of -0.157. Work on TAGCCTAGGTCATTCAGAGGCCAGTATAGAAAGC yielded a PBM binding z-score of 1.57. With CCTACAGGGCCATTCAGAGGTCATTGATCATATG the PBM binding z-score was 1.85. Sequence CGTCCAAGGTCAATGCTAGGTCAGTGGAAGCATT has a PBM binding z-score of 3.57. In the case of GCTGCTAGGTCAGGCTGGTCAGCTAACGGGTACG, the PBM binding z-score is reported as 0.391. Work on TCTAGTTGGTCCAAGGTCACACACTCGAAATGCG yielded a PBM binding z-score of 2.01. Sequence CATACAGGGTCAGCTAGGCCATAGTAGGGACGGC has a PBM binding z-score of 1.7. With CCTCGGAGGACAACAGGACGTCAGAGCTGCCAGA the PBM binding z-score was 0.0264. In the case of TCGAGTAGGTTAGTCGGGGCAATCAGCCAACATA, the PBM binding z-score is reported as 0.255. In the case of CGTCGAAGGTCAGCAGGTCAGTGAAAGCGACGTG, the PBM binding z-score is reported as 1.34. Work on TAGCCTAGGTCATTCAGGGGCCCGTATAGAAAGC yielded a PBM binding z-score of 1.39. Work on GCTAGCAAGCCATTTGGGTCACTCAATGACGGGC yielded a PBM binding z-score of -0.364.
